Among the data in ChEMBL document CHEMBL1961873, “Compounds: GSK PKIS; Assays: Nanosyn kinase panel” (2012) are inhibition values, retold here.

For assay [1], the target named is T1, Tyrosine-protein kinase ITK/TSK (Homo sapiens) (UniProt Q08881).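 Further: values are mean percent inhibition of ITK from the GSK PKIS screen.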
T1 sequence (whole entry): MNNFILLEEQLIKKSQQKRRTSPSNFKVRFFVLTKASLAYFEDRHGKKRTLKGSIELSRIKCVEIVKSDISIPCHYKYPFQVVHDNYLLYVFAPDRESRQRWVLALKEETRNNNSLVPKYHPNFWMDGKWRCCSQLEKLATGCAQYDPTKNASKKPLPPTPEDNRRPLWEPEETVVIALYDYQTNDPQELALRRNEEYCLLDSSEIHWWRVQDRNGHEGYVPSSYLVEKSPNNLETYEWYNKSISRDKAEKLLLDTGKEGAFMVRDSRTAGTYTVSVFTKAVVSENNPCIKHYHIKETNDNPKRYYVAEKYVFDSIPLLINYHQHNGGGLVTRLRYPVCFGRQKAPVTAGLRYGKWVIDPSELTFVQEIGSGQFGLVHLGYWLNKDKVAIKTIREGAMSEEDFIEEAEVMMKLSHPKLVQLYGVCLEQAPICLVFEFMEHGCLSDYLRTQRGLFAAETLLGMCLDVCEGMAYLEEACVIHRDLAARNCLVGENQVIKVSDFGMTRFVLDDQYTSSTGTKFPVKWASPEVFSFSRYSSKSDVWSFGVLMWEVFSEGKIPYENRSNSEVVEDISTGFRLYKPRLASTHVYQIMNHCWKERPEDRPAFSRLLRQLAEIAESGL
The note with it: at 1 µM.

Assay [2] concerns the target Tyrosine-protein kinase JAK1 (Homo sapiens) (UniProt P23458). Conditions: at 0.1 µM.
For assay [3] the target is unchanged. The note with it: at 1 µM.
In assay [4] the target is Tyrosine-protein kinase JAK2 (Homo sapiens) (UniProt O60674). The note with it: at 0.1 µM.
Sequence of Tyrosine-protein kinase JAK2 (Homo sapiens) (O60674 whole entry): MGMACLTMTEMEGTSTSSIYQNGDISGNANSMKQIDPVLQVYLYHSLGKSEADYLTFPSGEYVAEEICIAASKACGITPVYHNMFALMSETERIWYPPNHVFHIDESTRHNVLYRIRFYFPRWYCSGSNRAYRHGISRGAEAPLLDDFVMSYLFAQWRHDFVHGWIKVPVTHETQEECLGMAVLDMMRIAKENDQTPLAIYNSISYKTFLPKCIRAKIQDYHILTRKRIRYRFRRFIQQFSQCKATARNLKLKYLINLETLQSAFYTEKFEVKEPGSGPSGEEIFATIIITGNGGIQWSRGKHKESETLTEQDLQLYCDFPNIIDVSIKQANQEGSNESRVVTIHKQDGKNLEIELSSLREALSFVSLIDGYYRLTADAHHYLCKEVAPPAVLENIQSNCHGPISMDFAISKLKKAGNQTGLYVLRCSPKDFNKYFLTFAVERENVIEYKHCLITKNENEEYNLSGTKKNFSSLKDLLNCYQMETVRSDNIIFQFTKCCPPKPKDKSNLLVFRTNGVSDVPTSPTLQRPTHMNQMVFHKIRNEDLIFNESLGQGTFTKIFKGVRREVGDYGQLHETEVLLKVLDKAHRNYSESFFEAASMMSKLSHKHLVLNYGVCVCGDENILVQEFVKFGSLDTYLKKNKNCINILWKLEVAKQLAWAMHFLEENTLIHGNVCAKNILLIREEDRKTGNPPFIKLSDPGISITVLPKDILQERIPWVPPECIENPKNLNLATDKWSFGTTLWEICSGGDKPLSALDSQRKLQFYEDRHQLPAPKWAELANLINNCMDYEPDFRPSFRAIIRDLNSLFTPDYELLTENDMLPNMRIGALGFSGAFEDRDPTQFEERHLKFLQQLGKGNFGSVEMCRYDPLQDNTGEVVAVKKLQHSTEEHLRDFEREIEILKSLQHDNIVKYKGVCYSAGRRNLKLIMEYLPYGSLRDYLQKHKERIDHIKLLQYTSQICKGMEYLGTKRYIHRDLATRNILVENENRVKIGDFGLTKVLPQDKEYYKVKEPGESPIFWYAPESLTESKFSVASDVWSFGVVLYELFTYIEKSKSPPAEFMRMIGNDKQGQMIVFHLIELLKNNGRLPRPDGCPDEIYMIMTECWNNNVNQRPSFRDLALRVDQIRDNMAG
Assay [5] shares this target. The note with it: at 1 µM.
Assay [6] deals with T2, Tyrosine-protein kinase JAK3 (Homo sapiens) (UniProt P52333).
T2 sequence (whole entry): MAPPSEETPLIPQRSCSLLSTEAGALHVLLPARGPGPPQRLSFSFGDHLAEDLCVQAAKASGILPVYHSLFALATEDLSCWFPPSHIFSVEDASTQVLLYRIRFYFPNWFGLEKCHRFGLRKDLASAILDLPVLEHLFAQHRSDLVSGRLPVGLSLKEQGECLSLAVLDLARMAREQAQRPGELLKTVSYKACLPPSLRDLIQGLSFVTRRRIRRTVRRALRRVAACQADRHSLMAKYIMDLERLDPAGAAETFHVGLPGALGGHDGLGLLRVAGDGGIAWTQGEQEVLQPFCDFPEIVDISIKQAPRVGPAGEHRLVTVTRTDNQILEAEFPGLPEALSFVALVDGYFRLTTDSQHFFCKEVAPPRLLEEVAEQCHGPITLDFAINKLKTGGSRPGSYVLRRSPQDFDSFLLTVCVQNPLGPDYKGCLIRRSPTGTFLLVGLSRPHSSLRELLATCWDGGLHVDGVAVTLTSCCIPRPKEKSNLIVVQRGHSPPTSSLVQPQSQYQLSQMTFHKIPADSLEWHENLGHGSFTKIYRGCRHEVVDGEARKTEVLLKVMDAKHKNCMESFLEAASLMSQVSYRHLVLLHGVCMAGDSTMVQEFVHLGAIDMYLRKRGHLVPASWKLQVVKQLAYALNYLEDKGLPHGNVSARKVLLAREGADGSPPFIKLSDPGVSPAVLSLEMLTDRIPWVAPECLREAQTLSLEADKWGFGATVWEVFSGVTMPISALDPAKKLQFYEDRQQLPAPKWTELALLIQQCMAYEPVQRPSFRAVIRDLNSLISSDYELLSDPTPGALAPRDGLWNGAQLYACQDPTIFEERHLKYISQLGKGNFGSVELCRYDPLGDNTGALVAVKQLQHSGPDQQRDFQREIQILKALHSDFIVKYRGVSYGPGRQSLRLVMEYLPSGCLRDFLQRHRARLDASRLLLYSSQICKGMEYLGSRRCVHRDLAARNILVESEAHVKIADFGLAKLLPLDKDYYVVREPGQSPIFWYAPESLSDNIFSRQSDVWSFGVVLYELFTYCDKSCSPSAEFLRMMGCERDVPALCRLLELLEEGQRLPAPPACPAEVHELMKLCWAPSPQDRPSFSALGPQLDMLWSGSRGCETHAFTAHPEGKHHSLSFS
Conditions: at 0.1 µM.

Assay [7] addresses T2, Tyrosine-protein kinase JAK3 (Homo sapiens). Conditions: at 1 µM.
Assay [8] addresses Vascular endothelial growth factor receptor 2 (Homo sapiens) (UniProt P35968). Conditions: at 0.1 µM.
Assay [9] has the same target. Conditions: at 1 µM.
In assay [10] the target is Mast/stem cell growth factor receptor Kit (Homo sapiens) (UniProt P10721). The note with it: at 0.1 µM.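 Further: values are mean inhibition of KIT, from the GSK PKIS dataset.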
Sequence of Mast/stem cell growth factor receptor Kit (Homo sapiens) (P10721 whole entry): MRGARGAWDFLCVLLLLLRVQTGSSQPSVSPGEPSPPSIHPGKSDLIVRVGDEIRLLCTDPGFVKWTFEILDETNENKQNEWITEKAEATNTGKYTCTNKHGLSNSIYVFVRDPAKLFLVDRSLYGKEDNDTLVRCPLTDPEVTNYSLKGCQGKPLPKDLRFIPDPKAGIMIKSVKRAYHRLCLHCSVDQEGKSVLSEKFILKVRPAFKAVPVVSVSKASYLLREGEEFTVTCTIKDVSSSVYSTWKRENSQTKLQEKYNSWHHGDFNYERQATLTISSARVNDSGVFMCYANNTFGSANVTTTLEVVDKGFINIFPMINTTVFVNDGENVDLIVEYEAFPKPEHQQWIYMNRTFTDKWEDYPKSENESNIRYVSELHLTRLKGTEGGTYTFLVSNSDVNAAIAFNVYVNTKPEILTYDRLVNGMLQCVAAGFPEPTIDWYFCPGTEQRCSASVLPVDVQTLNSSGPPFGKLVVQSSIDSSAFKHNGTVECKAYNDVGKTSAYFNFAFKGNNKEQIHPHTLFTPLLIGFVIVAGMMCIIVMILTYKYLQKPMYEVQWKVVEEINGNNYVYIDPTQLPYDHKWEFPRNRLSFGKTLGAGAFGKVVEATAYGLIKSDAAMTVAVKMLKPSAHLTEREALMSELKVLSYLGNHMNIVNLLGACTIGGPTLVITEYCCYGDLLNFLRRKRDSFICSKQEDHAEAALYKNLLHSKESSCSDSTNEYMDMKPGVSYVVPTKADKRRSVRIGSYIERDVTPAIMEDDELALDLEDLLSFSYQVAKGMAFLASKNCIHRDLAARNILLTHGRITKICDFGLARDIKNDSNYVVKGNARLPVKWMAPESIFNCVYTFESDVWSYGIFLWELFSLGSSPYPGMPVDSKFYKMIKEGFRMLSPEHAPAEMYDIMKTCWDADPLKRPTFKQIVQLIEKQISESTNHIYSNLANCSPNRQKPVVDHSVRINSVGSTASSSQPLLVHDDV

Sequence of Vascular endothelial growth factor receptor 2 (Homo sapiens) (P35968 whole entry): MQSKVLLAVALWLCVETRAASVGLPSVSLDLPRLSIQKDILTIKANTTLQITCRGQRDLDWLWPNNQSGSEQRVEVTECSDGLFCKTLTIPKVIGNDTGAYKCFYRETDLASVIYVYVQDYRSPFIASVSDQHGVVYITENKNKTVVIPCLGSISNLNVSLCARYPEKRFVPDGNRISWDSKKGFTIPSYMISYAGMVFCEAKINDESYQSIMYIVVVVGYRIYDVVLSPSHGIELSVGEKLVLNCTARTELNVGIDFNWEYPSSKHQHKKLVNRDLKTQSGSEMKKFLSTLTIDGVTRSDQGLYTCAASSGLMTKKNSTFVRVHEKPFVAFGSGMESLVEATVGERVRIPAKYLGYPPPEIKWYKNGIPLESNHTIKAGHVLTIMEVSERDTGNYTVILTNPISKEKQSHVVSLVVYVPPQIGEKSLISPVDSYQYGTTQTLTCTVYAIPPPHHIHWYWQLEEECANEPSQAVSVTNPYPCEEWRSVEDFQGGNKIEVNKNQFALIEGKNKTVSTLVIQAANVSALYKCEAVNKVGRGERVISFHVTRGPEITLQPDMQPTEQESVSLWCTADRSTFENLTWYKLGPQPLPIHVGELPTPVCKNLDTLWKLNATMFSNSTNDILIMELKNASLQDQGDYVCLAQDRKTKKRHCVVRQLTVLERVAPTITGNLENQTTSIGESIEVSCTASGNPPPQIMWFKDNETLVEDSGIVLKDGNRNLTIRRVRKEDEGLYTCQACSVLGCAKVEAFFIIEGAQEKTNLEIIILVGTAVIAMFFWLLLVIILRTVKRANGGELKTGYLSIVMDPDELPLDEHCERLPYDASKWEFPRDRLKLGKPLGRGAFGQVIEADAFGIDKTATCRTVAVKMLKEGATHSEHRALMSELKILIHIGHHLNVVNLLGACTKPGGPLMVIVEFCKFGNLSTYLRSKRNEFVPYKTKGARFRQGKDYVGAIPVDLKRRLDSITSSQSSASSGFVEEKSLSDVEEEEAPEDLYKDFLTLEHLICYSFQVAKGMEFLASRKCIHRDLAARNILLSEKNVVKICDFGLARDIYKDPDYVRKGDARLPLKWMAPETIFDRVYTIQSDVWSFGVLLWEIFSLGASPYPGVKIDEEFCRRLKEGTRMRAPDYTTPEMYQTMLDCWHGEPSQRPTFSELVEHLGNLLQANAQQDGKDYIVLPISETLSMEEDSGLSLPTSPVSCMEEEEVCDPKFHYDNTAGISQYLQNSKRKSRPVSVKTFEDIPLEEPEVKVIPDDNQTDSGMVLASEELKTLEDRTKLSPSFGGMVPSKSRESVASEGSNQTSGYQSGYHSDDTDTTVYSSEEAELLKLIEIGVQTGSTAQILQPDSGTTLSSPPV
Sequence of Tyrosine-protein kinase JAK1 (Homo sapiens) (P23458 whole entry): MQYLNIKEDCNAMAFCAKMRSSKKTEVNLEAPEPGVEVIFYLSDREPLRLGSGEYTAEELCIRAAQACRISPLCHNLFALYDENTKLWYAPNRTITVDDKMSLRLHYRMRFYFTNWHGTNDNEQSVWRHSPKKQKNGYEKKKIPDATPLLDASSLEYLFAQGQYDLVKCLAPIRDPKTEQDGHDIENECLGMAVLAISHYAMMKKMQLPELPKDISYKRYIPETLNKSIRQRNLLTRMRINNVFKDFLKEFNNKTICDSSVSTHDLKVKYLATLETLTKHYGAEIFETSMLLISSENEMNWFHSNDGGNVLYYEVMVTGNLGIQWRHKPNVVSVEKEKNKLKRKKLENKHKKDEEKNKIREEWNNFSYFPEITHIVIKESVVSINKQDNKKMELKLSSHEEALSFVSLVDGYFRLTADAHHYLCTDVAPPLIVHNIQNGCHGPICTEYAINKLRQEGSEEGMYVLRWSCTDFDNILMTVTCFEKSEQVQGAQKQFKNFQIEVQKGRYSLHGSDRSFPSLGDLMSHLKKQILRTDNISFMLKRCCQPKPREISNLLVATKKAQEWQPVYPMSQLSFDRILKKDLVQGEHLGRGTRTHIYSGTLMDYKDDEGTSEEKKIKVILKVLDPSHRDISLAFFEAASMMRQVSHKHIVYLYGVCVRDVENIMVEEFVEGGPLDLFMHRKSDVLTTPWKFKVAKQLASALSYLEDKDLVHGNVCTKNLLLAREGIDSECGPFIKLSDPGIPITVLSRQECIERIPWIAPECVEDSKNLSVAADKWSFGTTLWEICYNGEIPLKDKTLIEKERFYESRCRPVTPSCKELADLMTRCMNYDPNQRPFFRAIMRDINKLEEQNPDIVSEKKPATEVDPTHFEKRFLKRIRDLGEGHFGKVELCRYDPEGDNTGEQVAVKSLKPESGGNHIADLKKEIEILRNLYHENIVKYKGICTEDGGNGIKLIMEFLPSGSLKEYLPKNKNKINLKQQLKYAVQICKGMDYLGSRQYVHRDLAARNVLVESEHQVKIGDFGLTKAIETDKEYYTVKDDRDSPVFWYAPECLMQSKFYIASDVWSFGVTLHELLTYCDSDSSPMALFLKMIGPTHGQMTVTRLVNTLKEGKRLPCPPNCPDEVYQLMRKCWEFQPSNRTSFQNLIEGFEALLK

Regarding `COc1cc(N2CCN(C(C)C)CC2)ccc1Nc1nc(Nc2cccc(F)c2C(=O)O)c2cc[nH]c2n1`, the inhibition in assay [1] was 5.92%; in assay [2], 4.17%; in assay [3], 8.87%; in assay [4] it was 6.66%; in assay [5], 2.37%; in assay [6], -1.39%. Also, the inhibition in assay [7] was determined as 0.51%; in assay [8], 4.67%; in assay [9], 6.45%; in [10], 2.86%.

With `COc1ccc(Nc2ncc(-c3ccccc3)o2)cc1OC`, the inhibition came to 3.7% in assay [1]; 0.7% in [2]; 7.81% in assay [3]; 1.09% in [4]; 3.43% in assay [5]; 0.88% in assay [6]. In addition, the inhibition in [7] was 10.7%; in assay [8], 10.6%; in assay [9], 44.2%; in assay [10] it was 79.1%.

On to `CNC(=O)c1ncccc1Nc1nc(Nc2cc3c(cc2OC)CCCN3C(=O)CN(C)C)nc2[nH]ccc12`, for which the inhibition in [1] is 2.8%; in [2] it was 4.62%; in [3] it was -0.74%; in assay [4] it was 1.24%; in assay [5] it was 1.63%; in assay [6], 2.81%. In addition, the inhibition is 0.89% in [7], 4.97% in assay [8], 5.02% in [9] and 5.24% in assay [10].

Consider `COc1cc(N2CCN(C(C)C)CC2)ccc1Nc1nc(Nc2cccc3ncccc23)c2cc[nH]c2n1`, for which the inhibition in assay [1] is 2.05%; in assay [2], -1.68%; in assay [3], -0.17%; in assay [4], -0.12%; in assay [5] it was 0.72%; in assay [6] it was 1.35%. Also, the inhibition was 1.57% in assay [7], 1.96% in assay [8], 3.64% in [9] and -0.77% in assay [10].

Regarding `Cc1ccc(-c2cc3c(NC(=O)C4CC4)ncnc3o2)cc1`, the inhibition is 2.63% in assay [1]; 2.29% in [2]; 1.7% in assay [3]; 2.06% in assay [4]; 2.55% in assay [5]; -0.9% in [6]. For the same compound, the inhibition amounted to 2.42% in [7], 6.12% in assay [8], 13.4% in [9] and 8.72% in [10].

For the compound `N#Cc1ccc2c(-c3ccnc(NC4CC4)n3)c(-c3ccc(F)cc3)nn2c1`, the inhibition in assay [1] is 0.51%; in assay [2], 0.46%; in [3] it was 0.31%; in assay [4] it was -0.51%; in assay [5], -0.42%; in assay [6], -1.62%. Moreover, the inhibition was -1.11% in assay [7], 1.86% in assay [8], 14.6% in assay [9] and 3.02% in [10].

As for `CCOc1ccc2c(-c3ccnc(Nc4cc(OC)cc(C(F)(F)F)c4)n3)cnn2n1`, the inhibition was 1.63% in [1]; -2.13% in assay [2]; 6.23% in [3]; 1.22% in assay [4]; 5.38% in assay [5]; 0.66% in assay [6]. In addition, the inhibition in assay [7] came out at 9.24%; in assay [8] it was 4.19%; in assay [9] it was 19.1%; in [10], 7.32%.

As for `CN(C)CCNC(=O)Nc1ccc(N(C)c2ccnc(Nc3ccc(CS(C)(=O)=O)cc3)n2)cc1`, the inhibition in assay [1] is 3.84%; in assay [2], 3.89%; in assay [3] it was -1.93%; in assay [4] it was 1.46%; in assay [5] it was 3.2%; in assay [6], -1.47%. Also, the inhibition in assay [7] was -0.17%; in assay [8] it was 7.04%; in assay [9], 18.9%; in assay [10], 13.9%.

On to `Cc1c2ccc(N(C)c3ccnc(Nc4cccc(S(N)(=O)=O)c4)n3)cc2nn1C`, for which the inhibition is 2.14% in assay [1]; 1.56% in assay [2]; 9.69% in assay [3]; 2.02% in assay [4]; 6.46% in [5]; -4.75% in assay [6]. Besides, the inhibition in assay [7] turned out to be 0.05%; in assay [8], 76.4%; in [9], 73%; in assay [10], 92.6%.

With `c1cnn2ncc(-c3ccnc(NCCCN4CCOCC4)n3)c2c1`, the inhibition in assay [1] is 0.08%; in [2], 2.8%; in [3], 4.8%; in assay [4], 2.27%; in assay [5] it was 1.4%; in assay [6] it was -1.85%. Also, the inhibition is -2.75% in assay [7], 5.58% in [8], 6.83% in assay [9] and 5.59% in assay [10].

As for `O=C(O[C@H]1CN[C@H](C#Cc2cc3ncnc(Nc4ccc5c(ccn5Cc5cc(F)ccc5F)c4)c3s2)C1)N1CCOCC1`, the inhibition in assay [1] was 2.55%; in assay [2], 5.05%; in assay [3], 1.68%; in assay [4] it was 1.8%; in [5], 1.6%; in assay [6], -1.37%. Further, the inhibition in [7] was 0.4%; in assay [8], 3.78%; in assay [9], 10.6%; in [10], 2.29%.

Turning to `COc1cc(Nc2ncc(-c3ccccc3)o2)cc(OC)c1`, the inhibition in assay [1] is 3.63%; in assay [2], -0.99%; in assay [3], 5.5%; in assay [4] it was 2.04%; in [5], 1.78%; in assay [6] it was -3.48%. The inhibition in [7] is -1.92%; in assay [8] it was 6.74%; in [9] it was 19.3%; in assay [10] it was 78.5%.

As for `CCCNc1cccc(-n2ncc3c(N/N=C/c4ccncc4)ncnc32)c1`, the inhibition in [1] is 10.8%; in [2], 6.59%; in assay [3], 11.7%; in assay [4], 0.82%; in assay [5], 14.7%; in assay [6], -1.09%. The inhibition was determined as 8.21% in assay [7], 17.3% in assay [8], 64.9% in assay [9] and 2.4% in assay [10].

Regarding `N#Cc1cccc(Nc2ncc(-c3ccccc3)o2)c1`, the inhibition in assay [1] was 2.42%; in assay [2], 0.52%; in assay [3] it was 10.7%; in assay [4], 0.78%; in assay [5] it was 0.35%; in assay [6] it was -1.06%. In addition, the inhibition in assay [7] was -0.94%; in [8] it was 3.11%; in assay [9], 11%; in assay [10], 19.9%.

`Cc1cc(O)cc(C)c1/C=C/c1cncc(C(N)=O)c1`: the inhibition in assay [1] is 2.12%; in [2] it was -0.72%; in assay [3], 2.56%; in assay [4], 2.3%; in assay [5] it was 2.93%; in assay [6] it was -0.77%. In addition, the inhibition in assay [7] was 1.29%; in [8], 4.56%; in assay [9] it was 6.58%; in assay [10] it was 16.3%.

As a reminder, the inhibition is the drop in the measured response relative to a control, in per cent.
